D2 antag: antagonizes the human D2 dopamine receptor. P14416. HEK293 TREx D2 cells, calcium flux, dopamine EC80. inhibition, % at 10 µM. 340,000 compounds, 2% hits; in the data active = inhibition above about 30%; inactive = below that, where a call was filed
Target sequence (P14416 whole entry, looked up): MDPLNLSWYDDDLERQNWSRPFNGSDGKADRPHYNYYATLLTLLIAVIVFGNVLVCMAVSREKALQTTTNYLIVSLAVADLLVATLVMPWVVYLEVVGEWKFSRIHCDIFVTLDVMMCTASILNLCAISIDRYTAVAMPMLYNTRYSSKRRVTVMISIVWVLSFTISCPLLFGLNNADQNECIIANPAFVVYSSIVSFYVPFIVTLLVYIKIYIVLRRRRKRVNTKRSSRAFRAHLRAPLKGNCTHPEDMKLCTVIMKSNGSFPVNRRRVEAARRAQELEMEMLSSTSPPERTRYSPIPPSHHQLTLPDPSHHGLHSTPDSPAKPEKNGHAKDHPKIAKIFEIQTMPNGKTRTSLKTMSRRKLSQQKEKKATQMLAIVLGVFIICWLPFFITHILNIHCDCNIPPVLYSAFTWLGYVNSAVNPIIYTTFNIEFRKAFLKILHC
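Calcium flux kinetic readout in an inducible HEK293 TREx D2 line plated overnight at 30 C. After 180 s compound exposure, an EC80 dopamine challenge follows with another 180 s kinetic read to detect antagonism.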
D2 PAM-1: potentiates the human D2 dopamine receptor allosterically; P14416; DiscoveRx D2 beta-arrestin cells, luminescence, 90 min; 100% = 57 uM dopamine signal; potentiation, % (concentration not given with the values); 360,000 compounds, 0.23% hits; AID 624464; in the data active = potentiation above about 50%
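D2 cells co-treated with compound plus 50 nM dopamine (EC20) for 90 min at 37 deg C to detect potentiation. Beta-arrestin recruitment was read as enzyme-fragment luminescence after 1 h at ambient temperature. Full response was set by 57 uM dopamine.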
D2 ag-1: human D2 receptor agonism in beta-arrestin assay; DiscoveRx PathHunter D2 beta-arrestin, luminescence, 90 min; 100% = 57 uM dopamine signal; P14416; AID 624465; activation, % (no concentration beside the values); 360,000 compounds, 0.084% hits; in the data active = activation above about 40%
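DiscoveRx PathHunter D2 beta-arrestin cells (2,100/well) attached overnight, then compound-stimulated 90 min at 37 C in HBSS/10 mM HEPES/0.1% Tween-20 buffer; beta-galactosidase complementation read by luminescence after 1 h at ambient temperature. Dopamine 57 uM final (EC100) as control.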
D2 PAM-2: positively modulates the human D2 dopamine receptor allosterically; potentiation, % at 10 µM; P14416; HEK293 T-REx D2, calcium flux, EC20 dopamine potentiation; 340,000 compounds, 0.34% hits; AID 485347;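 active = potentiation over 3 SD above the plate norm, cut at about 30% in these data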
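Potentiation of an EC20 dopamine calcium response is measured in a force-coupled, tetracycline-inducible Hek293 Trex D2 line. Compound-only kinetic reads over 180 s flag agonists before dopamine addition.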
D2 ag-2: D2 dopamine receptor (human) agonism | P14416 | HEK293 T-REx D2 cells, calcium flux agonist mode | activation, % at 2 µM | 340,000 compounds, 0.53% hits;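 active = activation over 3 SD above normal in the single-dose calcium agonist read, cut at about 30% in these data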
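In this primary screen, compounds producing a positive calcium signal within 180 s of addition to tetracycline-induced, force-coupled HEK293 Trex D2 cells are flagged; cells are dye-loaded with a no-wash calcium kit beforehand.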
Each line names hits and unclear results; the compound was inactive in the other large screens. In the library only some 2.4% were active in any assay of this set; here they are far more common.

CCCn1c(O)c(CN2CCCCC2)c(C)c(C#N)c1=O	D2 PAM-1 63.5
CC#CCN(Cc1ccco1)C(=O)C1CCC(=O)N(CCc2cccc(F)c2)C1 (stereo unspecified)	none (no result: D2 antag, D2 PAM-2, D2 ag-2)
COc1ccc(CCNC(=O)Cn2nnc(C(=O)Nc3ccc(Br)cc3)c2N)cc1OC	D2 PAM-2 56
O=C(NCCc1ccccc1)c1cnc2sc(N3CCCCCC3)nn2c1=O	none (no result: D2 antag, D2 PAM-1, D2 ag-1)
CCCCOc1ccc(C2C(=O)N(C3CCCCC3)CC(=O)N2C2CCCCC2)cc1 (stereo unspecified)	none (no result: D2 antag, D2 PAM-1, D2 ag-1)
COC(=O)C1CCN(C(=O)c2sc3nc(-c4ccc(F)cc4)cn3c2C)CC1	D2 PAM-2 31
Cc1ccc(Nc2ccccc2)cc1	D2 antag 40
COC(=O)c1cc2cc(NS(=O)(=O)c3ccc(C)cc3)ccc2s1	D2 PAM-2 43
O=C(CCc1ccc(S(=O)(=O)N2CCOCC2)cc1)N/N=C/c1ccc(F)cc1F	none
CC1CCN(C(=O)c2cc(-c3ccc4c(c3)OCO4)on2)CC1	D2 PAM-2 36
COc1n[nH]c(C(=O)Nc2cc(Cl)ccc2Cl)c1[N+](=O)[O-]	D2 antag 32
COc1cccc(C(=O)Nc2ccc3nc(SCCOc4ccccc4)sc3c2)c1	none (no result: D2 antag, D2 PAM-1, D2 ag-1)
COc1cccc(CNC(=O)c2sc3nc[nH]c(=O)c3c2C)c1	none (no result: D2 antag, D2 PAM-1, D2 ag-1)
Cc1nn(C)c2c1c(C(F)(F)F)cc(=O)n2C(C)C(=O)Nc1ccccc1F (stereo unspecified)	none (no result: D2 antag, D2 PAM-1, D2 ag-1, D2 PAM-2)
CCC(=O)N1CCc2cc(S(=O)(=O)CCC(=O)NCCC3=CCCCC3)ccc21	none (no result: D2 antag, D2 PAM-2, D2 ag-2)
CCOC(=O)c1c(-c2cccc([N+](=O)[O-])c2)csc1NC(=O)C1CCCCC1	D2 PAM-1 inconclusive
Cc1cc(=O)oc2c3c(cc(OCC(=O)NCC(=O)N[C@H](C(=O)O)C(C)C)c12)OC(C)(C)CC3	D2 antag 30
O=C(CSc1cccc(C(F)(F)F)c1)NC(=O)c1ccccc1	none
O=C(NC1CCN(Cc2ccccc2)CC1)c1ccc(Cl)cc1Cl	D2 antag 61
COc1ccc(OC)c(CN2CCCCCC2)c1	none
COc1ccc(Cn2ccnc2SCC(=O)NC2CCCC2)cc1	none
CCOC(=O)c1noc2ncn(CC(=O)Nc3ccc(F)cc3Cl)c(=O)c12	none (no result: D2 antag, D2 PAM-1, D2 ag-1)
Cc1cc(C)c(S(=O)(=O)NCC2CCC(C(=O)NCCc3ccccc3)CC2)c(C)c1 (stereo unspecified)	none (no result: D2 antag, D2 PAM-1, D2 ag-1)
C[C@H](CO)N1C[C@H](C)[C@H](CN(C)C(=O)Nc2ccc(C(F)(F)F)cc2)Oc2ncc(-c3cccnc3)cc2C1=O	none (no result: D2 antag, D2 PAM-2, D2 ag-2)
COc1ccc(NC(=O)CSc2nc(-c3ccc(C)cc3)cc(C(F)(F)F)c2C#N)cc1	D2 PAM-2 30.9 (no result: D2 antag, D2 ag-2)
CC1(C(=O)OCC(=O)NCc2ccc(Cl)cc2)CC1(Cl)Cl (stereo unspecified)	none (no result: D2 antag, D2 PAM-2, D2 ag-2)
N#Cc1ccccc1S(=O)(=O)N1CCN(C(=O)Cc2coc3cc(O)ccc23)CC1	none
Cc1ccc(C)c(S(=O)(=O)c2nnn3c2nc(NC2CCCCC2)c2sccc23)c1	none (no result: D2 antag, D2 PAM-1, D2 ag-1)
CCc1ccc(NC(=O)CCCn2nc(C)c3c(C)n(-c4ccccc4)nc3c2=O)cc1	none (no result: D2 antag, D2 PAM-1, D2 ag-1)
COC(=O)c1sc(S(=O)(=O)Nc2ccc(C)cc2)c(C(=O)OC)c1C	D2 PAM-2 32
CCOC(=O)C1=C(CN(CC)Cc2ccccc2)NC(=O)NC1c1ccc(Cl)cc1 (stereo unspecified)	none (no result: D2 antag, D2 PAM-1, D2 ag-1)
CNC(=O)CSc1cnc2ccccc2n1	none
COc1cccc(N(C(C)=O)c2nc(C)cc(C)c2C#N)c1	D2 antag 36 (no result: D2 PAM-2)
c1ccc2c(OCCCN3CCCCCC3)cccc2c1	D2 antag 74
O=C(NCc1cccnc1)c1ccc(-c2cc(Cl)ccc2Cl)o1	D2 antag 50
Cc1ccc(-c2nnc(N(C)C(=O)c3cccnc3)s2)cc1	D2 PAM-2 37.6
Cc1nnc(SCC(=O)Nc2ccccc2F)n1-c1ccc(F)cc1	none (no result: D2 antag, D2 PAM-2, D2 ag-2)
COc1ccccc1N(C)S(=O)(=O)c1ccc(C(=O)NCCc2ccc(F)cc2)cc1	none
CCN1CCN(c2oc(-c3ccc(COc4ccccc4C)o3)nc2C#N)CC1	none (no result: D2 antag, D2 PAM-1, D2 ag-1)
COc1ccc(-c2cc(C(F)F)n3ncc(C(=O)N4CCN5CCCC5C4)c3n2)cc1 (stereo unspecified)	D2 antag 52
Cc1c(OCC(=O)N[C@@H](CSCc2ccccc2)C(=O)O)ccc2c3c(c(=O)oc12)CCC3	D2 antag 31
Cc1ccc(NC(=O)CN2C(=O)CC(c3ccco3)Sc3ccccc32)cc1Cl (stereo unspecified)	none (no result: D2 antag, D2 PAM-1, D2 ag-1)
O=C(c1ccccc1)c1ccc2c(c1)OCCOCCOCCOCCO2	D2 antag 50
CCn1c(SCC(=O)N/N=C/c2ccc(C)o2)nnc1-c1ccccc1	D2 antag 57
C/C=C(\C)C(=O)Nc1cccc(C2=NOC3(C2)C[C@H](C(N)=O)N(C(=O)c2cc([N+](=O)[O-])cc([N+](=O)[O-])c2)C3)c1 (stereo partly specified)	D2 PAM-1 71
O=C(O)CCCC(=O)Nc1ccc(N2CCCC2)cc1	D2 PAM-1 69
O=C(CSc1nnc(C2CC2)n1Cc1ccccc1)c1ccc(S(=O)(=O)N2CCOCC2)cc1	D2 antag 46
COc1ccccc1NC(=O)/C(C#N)=C/c1c(C)nn(-c2ccc(F)cc2)c1Cl	D2 ag-2 31.7
Cc1onc(C(=O)N2CCN(c3ccccc3F)CC2)c1-c1ccccc1Cl	D2 PAM-2 34
O=C(Cn1c(SCC(=O)Nc2ccc(F)cc2)nc2ccccc21)NCc1ccc(Cl)cc1	none (no result: D2 antag, D2 PAM-1, D2 ag-1)
Cc1ccccc1-c1noc(-c2ccc(N3CCCCC3)c([N+](=O)[O-])c2)n1	none (no result: D2 antag, D2 PAM-1, D2 ag-1)
COc1ccc(OC)c(NC(=O)CN2c3cccc4cccc(c34)S2(=O)=O)c1	none (no result: D2 antag, D2 PAM-2, D2 ag-2)
CN(C1=NC(=O)C(CC(=O)Nc2ccc(Br)cc2)S1)c1ccc(O)cc1 (stereo unspecified)	D2 antag 40.4
Cc1cc2c(cc1[N+](=O)[O-])NC(CNC(C)C)CC2 (stereo unspecified)	D2 antag 64.8
CCNC(=S)N(CCc1c(C)[nH]c2ccc(Cl)cc12)Cc1cccnc1	none
Cc1cc(C)cc(NC(=O)C2CCCN(c3ncccn3)C2)c1 (stereo unspecified)	D2 antag 50.1
Cc1ccccc1-c1nc(S(=O)(=O)c2ccccc2)c(NCCN2CCOCC2)o1	none (no result: D2 antag, D2 PAM-2, D2 ag-2)
COc1ccc(NC(=O)CSC2=Nc3ccccc3C3=NC(CC(=O)NCc4ccco4)C(=O)N23)cc1 (stereo unspecified)	none (no result: D2 antag, D2 PAM-1, D2 ag-1)
O=c1oc2c(CN3CCCCCC3)c(O)ccc2cc1-c1nc2ccccc2[nH]1	D2 ag-2 77 (no result: D2 PAM-1, D2 ag-1)
CC(=O)Nc1ccc(NC(=O)c2ccnn2C)cc1	none (no result: D2 antag, D2 PAM-2, D2 ag-2)
COc1cccc(OC)c1OC(=O)C1CC(=O)N(c2ccc3c(c2)OCCO3)C1 (stereo unspecified)	none (no result: D2 antag, D2 PAM-2, D2 ag-2)
CCC(C(=O)Nc1cc(Cl)ccc1OC)c1ccccc1 (stereo unspecified)	none
O=CC1=C(N2CCOCC2)/C(=C\c2ccccc2)CC1	D2 PAM-2 32.6
Cc1cc(OCCN2CCCCC2)nc2ccccc12	D2 antag 30.6
COc1cccc(-c2nn(C)c3sc(C(=O)NCCCN(C)Cc4ccccc4)cc23)c1	D2 antag 33
CC(=O)c1ccc(NC(=O)CCn2nc(C)c(S(=O)(=O)N3CCC(C)CC3)c2C)cc1	none (no result: D2 antag, D2 PAM-1, D2 ag-1)

Assay outcomes (PubChem)
